58 molecules from PubChem BioAssay AID1224921 (Broad Institute, 2016) can be followed below.

Molecules are shown by their SMILES. Hit rate of the full screen: of about 1,400 compounds, about 350 (25%) were called active. About 2% were inconclusive and are not listed. These entries were drawn from the full list. Results with a measured potency or affinity are listed apart. A number with no mark means an inactive call. The rule behind the calls is not given here.

This assay can be described thus: C. difficile growth inhibition, confirmation, 4-point retest (AID 1224921).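 Note: plate controls were DMSO wells for no effect and levofloxacin 16 µg/mL wells for full effect.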 Particulars: Clostridioides difficile clinical isolate growth, OD600, 24 h, active compounds read low; at 30 µM unless noted.
Consider `CO[C@@H]1CN(C)C(=O)c2ccc(NC(=O)C3CCCC3)cc2OC[C@@H](C)NC[C@@H]1C`, for which the max activity was -1.17% [at 1.95 µM]. Turning to `CO[C@H]1CN(C)C(=O)c2ccc(NC(=O)C3CCCCC3)cc2OC[C@H](C)N(Cc2nccs2)C[C@H]1C`, the max activity was 21.8% [at 8 µM].

As for `C[C@@H]1CN([C@H](C)CO)C(=O)c2ccccc2-c2ccccc2CO[C@H]1CN(C)S(=O)(=O)c1ccsc1`, the max activity was 29%. Then `C[C@@H]1CN([C@H](C)CO)C(=O)Cc2cc(NS(C)(=O)=O)ccc2O[C@H]1CN(C)Cc1ccccc1`, with 15.9%. In the case of `COc1ccc(-c2ccc([C@H]3[C@H](C#N)N(C(=O)NC4CCCC4)[C@H]3CO)cc2)cc1` it was 36.8% [at 9 µM]; in that of `CO[C@H]1CN(C)C(=O)c2cc(NC(=O)c3cccc(F)c3)ccc2OC[C@H](C)N(C(C)=O)C[C@H]1C`, -6.58%; in that of `Cc1nn(C)cc1NC(=O)C[C@@H]1CC[C@@H]2[C@@H](COc3ccc(NC(=O)Nc4cccc(Cl)c4)cc3C(=O)N2C)O1`, 10.1%.

As for `Cc1ccccc1-c1ccc2c(c1)O[C@H](CN(C)Cc1ccncc1)[C@@H](C)CN([C@H](C)CO)S2(=O)=O`, the max activity was 13.6%. In the case of `CCC(=O)Nc1ccc2c(c1)OC[C@H](C)N(CC1CCCCC1)C[C@H](C)[C@@H](OC)CN(C)C2=O` it was 33.6%; in that of `COCC(=O)Nc1ccc2c(c1)OC[C@@H](C)N(Cc1ccccc1F)C[C@@H](C)[C@@H](OC)CN(C)C2=O`, -4.19%. In the case of `C[C@@H]1CN([C@H](C)CO)C(=O)c2ccccc2-c2ccccc2CO[C@@H]1CN(C)C(=O)CCN(C)C` it was -7.59% [at 2.1 µM]. Then `COc1ccc(S(=O)(=O)Nc2ccc3c(c2)CC(=O)N([C@@H](C)CO)C[C@H](C)[C@@H](CN(C)CC2CCCCC2)O3)cc1`, with 52.7%; and `C[C@@H]1CN([C@H](C)CO)C(=O)Cc2cc(NS(=O)(=O)c3ccccc3)ccc2O[C@@H]1CN(C)Cc1ccc(Cl)c(Cl)c1`, with 30.5% [at 35 µM].

With `C[C@H](CO)N1C[C@H](C)[C@H](CN(C)CC2CCCCC2)OCCCC[C@H](C)Oc2ccc(NS(=O)(=O)c3ccc(Cl)cc3)cc2C1=O`, the max activity was 23% [at 8 µM]. Then `C[C@@H]1CN([C@@H](C)CO)C(=O)Cc2cc(NS(C)(=O)=O)ccc2O[C@H]1CN(C)CC1CCCCC1`, with 14.3%; and `C[C@@H]1CCCCO[C@H](CN(C)Cc2ccc(C(F)(F)F)cc2)[C@@H](C)CN([C@@H](C)CO)C(=O)c2cc(NS(=O)(=O)c3ccc(Cl)cc3)ccc2O1`, with 24% [at 8 µM]. For the molecule `Cc1ccc(S(=O)(=O)Nc2ccc3c(c2)C(=O)N([C@@H](C)CO)C[C@@H](C)[C@H](CN(C)C)OCCCC[C@H](C)O3)cc1`, the max activity was -4% [at 8 µM]. Regarding `C[C@H]1CN([C@@H](C)CO)C(=O)Cc2cc(NS(=O)(=O)c3ccccc3)ccc2O[C@@H]1CN(C)Cc1ccc(Cl)c(Cl)c1`, the max activity was 49.4%.

Regarding `Cc1ccc(S(=O)(=O)Nc2ccc3c(c2)C(=O)N([C@@H](C)CO)C[C@H](C)[C@@H](CN(C)Cc2ccc(C(F)(F)F)cc2)OCCCC[C@@H](C)O3)cc1`, the max activity was 32.7% [at 8 µM]. Then `O=C(C[C@H]1C[C@@H]2c3cc(NC(=O)C4CCC4)ccc3O[C@@H]2[C@@H](CO)O1)NCc1ccc2c(c1)OCO2`, with -8.66% [at 0.5 µM]; and `COc1ccccc1NC(=O)N[C@@H]1CC[C@@H](CC(=O)N2CCC(Cc3ccccc3)CC2)O[C@@H]1CO`, with -7.56%. In the case of `CCS(=O)(=O)Nc1ccc2c(c1)C(=O)N(C)C[C@@H](OC)[C@H](C)CN(C(C)=O)[C@@H](C)CO2` it was -11.1%; in that of `C[C@@H]1CCCCO[C@H](CN(C)Cc2ccc(C(=O)O)cc2)[C@H](C)CN([C@H](C)CO)C(=O)c2cc(NC(=O)Nc3ccc4c(c3)OCO4)ccc2O1`, -16.4%.

Take `C[C@@H]1CN([C@@H](C)CO)S(=O)(=O)c2ccc(C3=CCCCC3)cc2O[C@@H]1CN(C)Cc1cccnc1`: the max activity was 23.6%. In the case of `O=C(Nc1cc(F)ccc1F)N[C@@H]1CC[C@@H](CC(=O)N2CCc3ccccc3C2)O[C@H]1CO` it was 14.6%; in that of `CNC[C@@H]1Oc2cc(C#CCOC)ccc2S(=O)(=O)N([C@@H](C)CO)C[C@H]1C`, -11.1% [at 8 µM]; in that of `O=C(N[C@H]1C=C[C@H](CC(=O)N2CCc3ccccc3C2)O[C@H]1CO)C1CC1`, -8.59%. In the case of `C[C@H]1CN([C@@H](C)CO)S(=O)(=O)c2ccc(C#CC3CCCC3)cc2O[C@H]1CN(C)Cc1cccnc1` it was 23.6%; in that of `O=C(C[C@@H]1C[C@@H]2c3cc(NC(=O)C4CCC4)ccc3O[C@@H]2[C@H](CO)O1)NCc1cc(F)ccc1F`, 4.63%. As for `Cc1ccc(-c2ccc3c(c2)O[C@@H](CN(C)Cc2ccncc2)[C@@H](C)CN([C@H](C)CO)S3(=O)=O)cc1`, the max activity is -8.83% [at 8 µM]. As for `C[C@H](CO)N1C[C@H](C)[C@H](CN(C)Cc2ccncc2)Oc2cc(C3=CCCCC3)ccc2S1(=O)=O`, the max activity is 33%. In the case of `C[C@H]1CN([C@@H](C)CO)C(=O)c2ccccc2-c2ccccc2CO[C@H]1CN(C)Cc1cccc(O)c1` it was 7.55%; in that of `C[C@H]1CN([C@@H](C)CO)C(=O)c2ccccc2-c2ccccc2CO[C@H]1CN(C)C(=O)CCN(C)C`, -12.8% [at 35 µM]. In the case of `C/C=C/c1ccc2c(c1)O[C@H](CN(C)C(=O)Nc1ccc(C(F)(F)F)cc1)[C@@H](C)CN([C@@H](C)CO)S2(=O)=O`, the max activity was 32.5% [at 8 µM]. For the molecule `C[C@H]1CN([C@@H](C)CO)C(=O)c2cc(Br)cnc2O[C@@H]1CN(C)C(=O)c1ccccc1`, the max activity is -20% [at 8 µM].

For the molecule `COc1ccc(NC(=O)Nc2cccc3c2O[C@@H](CN(C)C(=O)NC2CCCCC2)[C@H](C)CN([C@@H](C)CO)C3=O)cc1`, the max activity is 10.1%. Take `C[C@@H]1CN([C@@H](C)CO)S(=O)(=O)c2ccc(C#Cc3ccccc3F)cc2O[C@H]1CN(C)CC1CCOCC1`: the max activity is 35.2%. Then `COc1ccccc1C#Cc1ccc2c(c1)O[C@@H](CN(C)Cc1cccnc1)[C@@H](C)CN([C@@H](C)CO)S2(=O)=O`, with 24.6%; and `CC(C)NC(=O)N(C)C[C@H]1OCc2ccccc2-c2ccccc2C(=O)N([C@@H](C)CO)C[C@H]1C`, with -14.3%; and `COc1cccc(C(=O)Nc2ccc3c(c2)OC[C@@H](C)N(C(=O)C2CCCC2)C[C@H](C)[C@@H](OC)CN(C)C3=O)c1`, with -18.8% [at 8 µM].

As for `CC(C)CC#Cc1ccc2c(c1)O[C@H](CN(C)Cc1ccncc1)[C@@H](C)CN([C@@H](C)CO)S2(=O)=O`, the max activity is 23.1%.

For `C[C@H](CO)N1C[C@H](C)[C@H](CN(C)Cc2ccc3c(c2)OCO3)Oc2ncc(-c3cccc(F)c3)cc2C1=O`, the max activity was -9.89% [at 8 µM]. For the molecule `N#C[C@H]1[C@H](c2ccc(-c3cccc(F)c3)cc2)[C@@H](CO)N1C(=O)NC1CCCC1`, the max activity was 28.5%. `CCCC(=O)Nc1ccc2c(c1)C(=O)N(C)C[C@@H](OC)[C@@H](C)CN(Cc1ccccc1)[C@H](C)CO2`: the max activity is 9.23%. As for `C[C@H]1CN([C@@H](C)CO)S(=O)(=O)c2ccc(C3=CCCCC3)cc2O[C@H]1CN(C)C(=O)c1ccncc1`, the max activity is 14.4%.

On to `N#C[C@H]1[C@@H](c2ccc(C#Cc3ccccc3F)cc2)[C@@H](CO)N1C(=O)C1CCCCC1`, for which the max activity is -9.56%. Regarding `C[C@@H]1CN([C@@H](C)CO)C(=O)Cc2cc(NC(=O)C3CC3)ccc2O[C@@H]1CN(C)Cc1ccc(-c2ccccc2)cc1`, the max activity is 49.5%. `O=C(C[C@H]1CC[C@@H]2[C@H](COC[C@H](O)CN2Cc2ccc(Cl)cc2)O1)NCc1ccccc1Cl`: the max activity is 32% [at 8 µM]. Then `COc1cccc(NC(=O)N[C@H]2CC[C@H](CC(=O)N3CCCCC3)O[C@@H]2CO)c1`, with 17.5%; and `O=C(C[C@@H]1CC[C@H]2[C@@H](COC[C@@H](O)CN2Cc2ccc(Cl)cc2)O1)NCc1ccccc1Cl`, with -28.7% [at 1.95 µM]; and `C[C@@H]1CN([C@@H](C)CO)S(=O)(=O)c2ccc(C3=CCCCC3)cc2O[C@H]1CN(C)Cc1cccnc1`, with 15.4%. With `CNC[C@H]1Oc2cc(C#CCC3CCCC3)ccc2S(=O)(=O)N([C@@H](C)CO)C[C@@H]1C`, the max activity was 29.2% [at 8 µM]. Consider `CO[C@@H]1CN(C)C(=O)c2cc(NC(=O)Nc3cccc(F)c3)ccc2OC[C@@H](C)N(C)C[C@H]1C`, for which the max activity was -12.5%. For `O=C(Nc1ccc(F)cc1)Nc1ccc2c(c1)[C@@H]1C[C@H](CC(=O)N3CCCCC3)O[C@@H](CO)[C@@H]1O2`, the max activity is -6.91%. On to `CC(C)C#Cc1ccc2c(c1)O[C@@H](CN(C)Cc1ccncc1)[C@H](C)CN([C@H](C)CO)S2(=O)=O`, for which the max activity was 6.91% [at 1.95 µM]. `COc1cccc(NC(=O)N[C@H]2C=C[C@@H](CC(=O)NCc3ccncn3)O[C@H]2CO)c1`: the max activity was -10.2% [at 1.95 µM]. In the case of `C[C@H]1CN([C@@H](C)CO)S(=O)(=O)c2ccc(C3=CCCC3)cc2O[C@@H]1CN(C)Cc1ccncc1` it was -16.8% [at 1.95 µM]; in that of `CCCN1C[C@H](C)[C@H](OC)CN(C)C(=O)c2ccc(NC(=O)c3ccc(F)cc3)cc2OC[C@@H]1C`, -9.18%.
